Reference: PubChem BioAssay AID1863 (Southern Research Specialized Biocontainment Screening …, 2009)
Among all 300,000 compounds or so, about 480 (0.16%) were called active. Only a sample is shown. Entries with a potency or affinity are not part of this list. Unmarked numbers belong to inactive results.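 How the source made its calls: active means inhibition over 29.93%, a cutoff 3 SD above the screen mean, later confirmed by dose response; inconclusive means inhibition over 29.93% but no dose response follow-up; inactive means inhibition at most 29.93% or unconfirmed.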

Assay: PhoP-dependent GFP reporter repression – Salmonella Typhimurium, primary screen (AID 1863);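 further: 0% = low Mg2+ inducing control and 100% = high Mg2+ repressing control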
Conditions: S. Typhimurium PhoP-regulated promoter GFP reporter, 4 h; at 50 µM; active compounds read high

In order of rising inhibition:
1. CCN1/C(=C/c2ccc3cc(C)ccc3[n+]2CC)Sc2ccccc21  -133%
2. COc1ccc(C(=O)c2no[n+]([O-])c2C(=O)c2ccc(OC)cc2)cc1  -73.5%
3. CC[n+]1c(/C=C/C=C/N(C(C)=O)c2ccccc2)sc2cc(OC)ccc21  -71.7%
4. Cc1ccc(CNCCC2=CCCCC2)cc1  -46.6%
5. Cc1ccc(C(=O)c2no[n+]([O-])c2C(=O)c2ccc(C)cc2)cc1  -26.5%
6. CC[n+]1c(/C=C/Nc2ccccc2)sc2ccccc21  -20.8%
7. Cc1cc(C)n(C(=O)CNC(=O)c2ccc3c(c2)OCCO3)n1  -15.6%
8. Cc1ccc(C(=O)OCC(=O)NC(=O)c2cccn2C)cc1[N+](=O)[O-]  -12.8%
9. COCCN1CCC(CNCc2c(C(=O)N3CCCCC3)nc3c(C)cccn23)C1 (stereo unspecified)  -11.8%
10. CCN1/C(=C\C=C(C(C)=O)C(C)=O)Sc2ccccc21  -11.4%
11. CC[n+]1c(/C=C/C=C/N(C(C)=O)c2ccccc2)sc2ccccc21  -10.1%
12. CCOc1ccccc1CN1CCN(Cc2ccon2)CC1CCO (stereo unspecified)  -9.77%
13. O=C(NCC(O)COc1ccc([N+](=O)[O-])cc1)c1ccccc1 (stereo unspecified)  -9.65%
14. O=C(O)C1C2CCC(O2)C1C(=O)Nc1ccccc1Br (stereo unspecified)  -9.38%
15. COc1ccc(C)cc1-n1c(-c2ccncc2)n[nH]c1=S  -9.19%
16. CCOC(=O)C1=C(O)/C(=C/c2cccc(OC)c2O)N=C1C  -9.18%
17. CCN1/C(=C/C=C/C=C/C=C/c2sc3ccccc3[n+]2CC)Sc2ccccc21  -8.59%
18. Cc1nc2nc3c(cn2n1)C(=O)CC(C)(C)C3  -6.32%
19. Cn1c(CSc2nc3ccccc3s2)nnc1SCC(=O)NCc1ccccn1  -6.01%
20. CCO[C@@H]1OC(C(=O)N2CCCCCCC2)=C[C@H](c2cn(C(C)=O)c3ccccc23)[C@H]1CCCO  -5.2%
21. CCOC(=O)CSc1nc2c(c(=O)n1-c1ccc(OCC)cc1)SCC2  -4.68%
22. Cc1cc(/C=C2/C(=O)NN(c3ccccc3)C2=O)c(C)n1-c1ccc(O)cc1  -4.21%
23. Cn1c(CCCNC(=O)c2cccs2)nc2ccccc21  -1.8%
24. COc1ccc(N(C(=O)CNC(=O)c2cccs2)C(C(=O)NC2CCCC2)c2ccncc2)cc1 (stereo unspecified)  -0.95%
25. CCn1cc(C(=O)NCCc2ccccc2)c(=O)c2cc(F)c(N3CCN(C)CC3)cc21  -0.827%
26. CC(C(=O)c1ccc(Br)cc1)[n+]1cccc(NC(=O)c2ccccc2)c1 (stereo unspecified)  -0.32%
27. COc1ccc(/C(C)=N/NC(=O)CNC(=O)c2ccncc2)cc1  -0.07%
28. CC[n+]1c(/C=C(\C)SC)sc2ccccc21  0.17%
29. CC[n+]1c(/C=C(/C)SC)sc2ccccc21  0.31%
30. COCCCn1c(Cc2csc(Nc3ccc(F)cc3)n2)nnc1SCC(N)=O  0.4%
31. COc1cc(-c2nnc(SCC(=O)/C(C#N)=C(\C)N)o2)cc(OC)c1OC  0.61%
32. Cc1cc(CNC(=O)c2cccnc2Cl)c2ccccc2n1  1.03%
33. Cc1ccc(NC(=O)c2ncc(Cl)c(Cl)c2Cl)cc1C  2%
34. CC(C(=O)c1ccc(-c2ccccc2)cc1)[n+]1cccc(C(N)=O)c1 (stereo unspecified)  2.06%
35. Cc1cccc(NC2=CC(=O)CC(C)(C)C2)c1C  2.2%
36. CCC(CO)NC(=O)c1ccccc1C(F)(F)F (stereo unspecified)  2.52%
37. COC(=O)c1ccccc1NC(=O)C1CCN(C(=O)Cc2ccccc2)CC1  3.37%
38. CC(C)n1c(SCC(=O)NC2CC2)nnc1-c1ccco1  3.76%
39. Nc1cn(C2OC(CO)C(O)C2O)c(=O)[nH]c1=O (stereo unspecified)  3.77%
40. O=c1[nH]c(=O)n(C2OC(CO)C(O)C2O)cc1Br (stereo unspecified)  3.95%
41. COc1ccc2c(CC(=O)Nc3ccc(OC)c(S(=O)(=O)N4CCOCC4)c3)coc2c1  4.59%
42. O=C(C[n+]1cccc(CNC(=O)c2ccc(OC(F)F)cc2)c1)Nc1ccc(F)cc1  5.04%
43. C=CCNC(=O)c1cn(CC)c2cc(N3CCN(C(=O)c4ccco4)CC3)c(F)cc2c1=O  5.05%
44. CCOC(=O)COc1c(Br)cc(/C=C2\SC(=O)N(CC(=O)N3CCCC3)C2=O)cc1OC  5.47%
45. CCn1cc(C(=O)NCc2ccccc2)c(=O)c2cc(F)c(N3CCN(C(=O)c4ccco4)CC3)cc21  6.24%
46. CCOc1ccc(C(=O)NCC(=O)N2CCC3CCCCC3C2)cc1OCC (stereo unspecified)  7.73%
47. CN(CCCC[C@H](CNCc1ccc(-c2ccccc2)cc1)N1C[C@H](c2ccccc2)N(CCc2ccc(Cl)c(Cl)c2)C(=O)C1=O)Cc1ccc(-c2ccccc2)cc1  8.2%
48. O=C1NN(c2ccccc2)C(=O)/C1=C/c1coc2ccccc2c1=O  8.22%
49. CCn1cc(C(=O)O)c(=O)c2cc(F)c(N3CCN(C(=S)NC(=O)c4ccccc4Br)CC3)cc21  8.64%
50. CCc1ccc(N2C(=O)Nc3ccccc3C2(O)C(=O)N2CCN(c3ccccn3)CC2)cc1 (stereo unspecified)  10.3%
51. CCOc1ccc(CCN2C(=O)C(=O)N([C@H](CCCN(C)Cc3ccccc3)CNCc3ccccc3)C[C@@H]2C(C)C)cc1  12.1%
52. O=C(NC1CC1)c1c[nH]c2ccc(S(=O)(=O)Nc3cccc(C(F)(F)F)c3)cc2c1=O  14.8%
53. Clc1ccc(CNCCC2=CCCCC2)cc1  18.9%
54. O=C(C[n+]1cccc(CNC(=O)c2ccc(OC(F)F)cc2)c1)Nc1cccc(C(F)(F)F)c1  25.3%
55. N=c1n(CC(=O)c2ccc([N+](=O)[O-])cc2)c2ccccc2n1Cc1ccc(Cl)cc1  25.9%
56. N=c1n(CC(=O)c2ccc([N+](=O)[O-])cc2)c2ccccc2n1Cc1ccccc1  39%
